Results on 19 molecules are retold here after PubChem BioAssay (NCATS).

Unmarked numbers belong to inactive results. Records with an inconclusive call do not appear. Active and inactive are the calls of the source. Unless noted, calls follow the shape of the dose curve; as a rule, active = well fitted curve in the direction sought with a large enough effect; inconclusive = small, poorly fitted or top-dose-only effect, or another doubt; inactive = no such curve, though single readings can be large; an effect the other way counts as inactive or inconclusive.

Assay [1] addresses Ubiquitin carboxyl-terminal hydrolase 1 (Homo sapiens) (UniProt O94782). As to the kind of experiment: Inhibitors of USP1/UAF1: Pilot qHTS (AID 504865).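 Also: rhodamine fluorescence freed from ubiquitin-rhodamine substrate followed over time; top concentration of the series differs between compounds; % is scaled to controls: 0 for no effect and ±100 for the full control effect; nearly all actives have a fitted effect of over 35% in size.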 In short, it runs like this: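 USP1/UAF1 complex (1nM) preincubated with compound 15 min at room temperature, then Ub-Rho substrate (150nM final) added. Fluorescence read kinetically at 480/540 nm, 6 reads every 60 seconds. Buffer: 50mM HEPES pH 7.8, 0.5mM EDTA, 0.1 mg/ml BSA, 1mM TCEP, 0.01% Tween-20.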
On the technique in general: In qHTS, concentration-response curves come from the screen itself.

Assay [2] is described as follows: S16 Schwann cell viability assay (CellTiter-Glo assay) (AID 624031).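 Also: native untransfected S16 rat Schwann cells; cellular ATP luminescence as a viability measure; plate controls were DMSO-treated cells for no effect and cell-free wells for full effect; nearly all actives have a fitted effect of over 70% in size.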 The method, boiled down:
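Concentration-effect curves come from CellTiter-Glo luminescence of S16 rat Schwann cells after 24 h compound exposure. Each reading was normalized to DMSO wells (0%) and wells without cells, and curves were ranked by r2 and response magnitude.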

Assay [3] is described as follows: S16 Schwann cell PMP22 intronic element firefly luciferase assay (AID 624032). Also: nearly all actives have a fitted effect of over 30% in size. Also: potency is read from the fitted curve at half-maximal effect. In short, it runs like this:
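Rat S16 Schwann cells stably carrying a PMP22 intronic element-driven Fluc reporter were seeded overnight, then exposed to compounds for 24 h at 37 °C. Luminescence was normalized to PTC124 (positive control) and DMSO (0% activity).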

For assay [4], the system named is DIV17. As to the kind of experiment: qHTS profiling for inhibitors of Plasmodium falciparum proliferation (AID 504749). Also: nearly all actives have a fitted effect of over 60% in size. Also: potency is read from the fitted curve at half-maximal effect.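 As to activity, negative = inhibition: 0% = DMSO vehicle and full inhibition = artemisinin control.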 To be noted: P. falciparum in erythrocytes, SYBR Green DNA, 72 h; series mostly up to 28.7 µM. In short, it runs like this:
(§1)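 Parasite proliferation within erythrocytes, 72 h exposure. Endpoint: SYBR Green I fluorescence after overnight lysis at room temperature. Controls: 0.29 uM artemisinin, DMSO.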

The subject of assay [5] is W2. Described as above. Conditions: P. falciparum in erythrocytes, SYBR Green DNA, 72 h; series mostly up to 28.7 µM. In short, it runs like this: as §1
A short description of assay [6]: Confirmation and Secondary Assay for Modulators of Hemoglobin Beta Chain Splicing at IVS2 654 locus (AID 910).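 Also: per-well total GFP intensity by laser scanning cytometry after 2-day treatment; % of control where 0% means no effect.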 In short, it runs like this: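 HeLa cells stably carrying EGFP interrupted by mutant beta-globin IVS2-654 intron (CMV-driven) were treated with compound for 2 days at 37C; corrected splicing was scored as total peak GFP intensity per well (488 nm excitation, 500-520 nm emission).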

In assay [7] the target is Tyrosyl-DNA phosphodiesterase 1 (Homo sapiens) (UniProt Q9NUW8). As to the kind of experiment: Confirmation Assay for Inhibitors of Tyrosyl-DNA Phosphodiesterase (TDP1) (AID 489007). Also: potency is read from the fitted curve at half-maximal effect; nearly all actives have a fitted effect of over 40% in size. To be noted: recombinant human TDP1 enzymatic activity, dose-response. The method, boiled down: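 Tdp1 1 nM + cpd, 15 min RT; add biotin/phosphotyrosine-FITC oligo 15 nM, 5 min RT; add AS donor/acceptor beads 10 ug/ml, 10 min RT; read AlphaScreen. No-enzyme wells = max signal.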
Tyrosyl-DNA phosphodiesterase 1 (Homo sapiens), sequence (Q9NUW8 whole entry, looked up): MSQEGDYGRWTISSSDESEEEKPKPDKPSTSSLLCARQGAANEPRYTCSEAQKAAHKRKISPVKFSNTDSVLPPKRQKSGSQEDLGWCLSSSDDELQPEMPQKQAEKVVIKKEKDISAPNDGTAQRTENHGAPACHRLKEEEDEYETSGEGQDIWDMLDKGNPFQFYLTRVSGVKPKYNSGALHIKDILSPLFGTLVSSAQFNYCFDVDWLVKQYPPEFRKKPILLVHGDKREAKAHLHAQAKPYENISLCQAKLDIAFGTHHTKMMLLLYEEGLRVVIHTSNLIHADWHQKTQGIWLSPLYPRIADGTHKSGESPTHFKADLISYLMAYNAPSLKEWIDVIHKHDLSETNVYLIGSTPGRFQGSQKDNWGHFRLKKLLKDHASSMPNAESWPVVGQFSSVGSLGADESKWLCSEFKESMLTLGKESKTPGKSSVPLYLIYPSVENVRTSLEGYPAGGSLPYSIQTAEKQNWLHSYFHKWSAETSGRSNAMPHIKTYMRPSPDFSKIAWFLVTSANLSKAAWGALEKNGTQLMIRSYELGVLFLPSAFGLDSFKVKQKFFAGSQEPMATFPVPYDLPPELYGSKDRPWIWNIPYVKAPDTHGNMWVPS

Assay [8] in a line: S16 Schwann cell PMP22 intronic element beta-lactamase assay (AID 624044; calls by dose curve;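 also: 0% = DMSO and -100% = potassium clavulanate positive control; nearly all actives have a fitted effect of over 15% in size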). To be noted: S16 rat Schwann cells, PMP22 element beta-lactamase FRET, 24 h; ratio activity, negative = inhibition: at 38.3 µM (top of the series). The method, boiled down:
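Rat S16 Schwann cells with beta-Lac driven by a PMP22 intronic element, compound-treated 24 h at 37 °C. LiveBLAzer FRET B/G read: 460 nm normalized to potassium clavulanate vs DMSO; 535 nm FRET as viability; concentration-effect curves classified.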

Assay [9] addresses Cytochrome P450 3A4 (Homo sapiens) (UniProt P08684). As to the kind of experiment: qHTS Assay for Inhibitors and Substrates of Cytochrome P450 3A4 (AID 884). Also: % is scaled to controls: 0 for no effect and ±100 for the full control effect; nearly all actives have a fitted effect of over 50% in size. In short, it runs like this:
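20 nM human CYP3A4 with 25 uM Luciferin-PPXE (at KM) in 200 mM KPO4, preincubated 10 min with compound; NADPH regeneration started a 60 min RT reaction. Luciferin detected by luminescence, normalized to 57 uM ketoconazole as full inhibition.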

In assay [10] the target is Androgen receptor (Homo sapiens) (UniProt P10275). As to the kind of experiment: qHTS assay for small molecule agonists of androgen receptor signaling (AID 588515; active = well fitted curve in the direction sought with a large enough effect in the signal ratio, with a control signal flat; the % refers to the signal ratio; also: % is scaled to controls: 0 for no effect and ±100 for the full control effect). To be noted: AR-UAS-bla HEK293, beta-lactamase ratio, agonist 16 h; stronger effect = higher value. In short, it runs like this: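 EC50 and efficacy came from Hill fits of titrations (up to 92 uM) normalized to 30 nM R1881 as 100% and DMSO as 0%. Compound exposure was 16 h at 37 C on AR-UAS-bla HEK293 cells, with a 405/460/530 nm CCF4 fluorescence read.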
Androgen receptor (Homo sapiens), sequence (P10275 whole entry, looked up): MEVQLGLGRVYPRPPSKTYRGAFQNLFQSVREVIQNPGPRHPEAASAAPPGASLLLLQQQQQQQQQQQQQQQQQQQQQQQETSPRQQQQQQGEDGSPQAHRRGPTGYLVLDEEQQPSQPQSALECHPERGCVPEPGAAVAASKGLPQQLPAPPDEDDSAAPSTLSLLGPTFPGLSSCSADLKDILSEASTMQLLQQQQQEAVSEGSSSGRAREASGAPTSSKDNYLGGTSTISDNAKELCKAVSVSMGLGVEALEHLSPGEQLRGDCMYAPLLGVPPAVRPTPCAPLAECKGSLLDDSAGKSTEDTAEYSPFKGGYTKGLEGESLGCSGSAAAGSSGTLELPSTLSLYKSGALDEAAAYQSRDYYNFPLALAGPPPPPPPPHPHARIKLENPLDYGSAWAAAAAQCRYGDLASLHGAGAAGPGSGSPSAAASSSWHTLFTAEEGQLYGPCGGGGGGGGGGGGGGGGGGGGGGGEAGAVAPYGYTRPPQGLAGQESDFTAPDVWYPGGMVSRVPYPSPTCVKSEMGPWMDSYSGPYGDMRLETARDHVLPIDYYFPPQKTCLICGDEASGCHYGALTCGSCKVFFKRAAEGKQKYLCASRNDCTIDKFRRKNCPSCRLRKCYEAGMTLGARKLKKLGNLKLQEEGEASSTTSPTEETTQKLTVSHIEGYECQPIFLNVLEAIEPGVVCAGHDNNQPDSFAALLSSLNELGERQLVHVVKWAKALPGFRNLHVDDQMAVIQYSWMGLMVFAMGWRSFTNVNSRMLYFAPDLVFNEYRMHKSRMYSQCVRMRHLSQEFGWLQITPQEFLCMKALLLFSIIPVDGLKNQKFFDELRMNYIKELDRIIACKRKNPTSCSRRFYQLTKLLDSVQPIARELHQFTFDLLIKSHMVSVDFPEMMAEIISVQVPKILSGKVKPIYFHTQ

For assay [11] the target is unchanged. As to the kind of experiment: qHTS assay for small molecule antagonists of androgen receptor signaling (AID 588516; active = well fitted curve in the direction sought with a large enough effect in the signal ratio, with a control signal flat, not every such curve was filed as active; the % refers to the signal ratio; also: % is scaled to controls: 0 for no effect and ±100 for the full control effect). In short, it runs like this: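 AR-UAS-bla-GripTite HEK 293 cells (2000/well, 5 h at 37 C) received compound titrations, then R1881 at 10 nM final; after 16 h at 37 C, CCF4 dye 2 h RT, beta-lactamase fluorescence read; IC50 from Hill fits.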
Assay [12] addresses Bile acid receptor (Homo sapiens) (UniProt Q96RI1). As to the kind of experiment: qHTS assay for small molecule antagonists of farnesoid X receptor signaling (AID 588526; calls by dose curve; also: % is scaled to controls: 0 for no effect and ±100 for the full control effect). The method, boiled down: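 Concentration-response titrations were fitted to the Hill equation for half-maximal inhibition and maximal response, with data normalised to 50 uM chenodeoxycholic acid and DMSO control wells. Cells: FXR-UAS-bla HEK293T, dialyzed FBS.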

Assay [13] deals with Peroxisome proliferator-activated receptor delta (Homo sapiens) (UniProt Q03181). As to the kind of experiment: qHTS assay for small molecule antagonists of peroxisome proliferator-activated receptor delta signaling (AID 588535; active = well fitted inhibition curve with a large enough effect in the signal ratio, with a control signal flat, not every such curve was filed as active; the % refers to the signal ratio). In short, it runs like this:
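Reporter: UAS-bla under PPAR-delta response element, HEK293T host. Medium: 2% charcoal/dextran FBS. Dosing: titration, 18 hrs, 37 C. Detection: CCF4, 2 hrs RT, 405 ex/460 and 530 em.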

Ubiquitin carboxyl-terminal hydrolase 1 (Homo sapiens), sequence (O94782 whole entry, looked up): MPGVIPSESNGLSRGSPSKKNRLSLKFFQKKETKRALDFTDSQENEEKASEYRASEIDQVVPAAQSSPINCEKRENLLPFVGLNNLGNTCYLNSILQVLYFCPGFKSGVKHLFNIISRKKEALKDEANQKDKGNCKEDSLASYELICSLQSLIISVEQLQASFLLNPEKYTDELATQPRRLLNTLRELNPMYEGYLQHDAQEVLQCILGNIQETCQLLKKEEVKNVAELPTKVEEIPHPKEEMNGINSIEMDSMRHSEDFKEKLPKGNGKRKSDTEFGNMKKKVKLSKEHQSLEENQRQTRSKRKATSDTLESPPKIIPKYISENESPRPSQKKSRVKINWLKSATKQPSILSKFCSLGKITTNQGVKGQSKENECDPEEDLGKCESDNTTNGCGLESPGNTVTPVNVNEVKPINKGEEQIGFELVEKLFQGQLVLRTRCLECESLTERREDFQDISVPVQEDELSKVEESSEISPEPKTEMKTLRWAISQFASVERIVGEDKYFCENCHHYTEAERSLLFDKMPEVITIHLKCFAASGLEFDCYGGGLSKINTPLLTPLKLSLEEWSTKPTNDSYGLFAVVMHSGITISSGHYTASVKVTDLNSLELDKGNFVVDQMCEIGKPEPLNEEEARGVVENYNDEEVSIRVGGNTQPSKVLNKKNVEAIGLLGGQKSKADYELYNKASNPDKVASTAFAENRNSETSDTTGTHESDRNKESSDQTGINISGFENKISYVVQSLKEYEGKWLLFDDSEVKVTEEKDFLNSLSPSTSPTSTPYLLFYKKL
Cytochrome P450 3A4 (Homo sapiens), sequence (P08684 whole entry, looked up): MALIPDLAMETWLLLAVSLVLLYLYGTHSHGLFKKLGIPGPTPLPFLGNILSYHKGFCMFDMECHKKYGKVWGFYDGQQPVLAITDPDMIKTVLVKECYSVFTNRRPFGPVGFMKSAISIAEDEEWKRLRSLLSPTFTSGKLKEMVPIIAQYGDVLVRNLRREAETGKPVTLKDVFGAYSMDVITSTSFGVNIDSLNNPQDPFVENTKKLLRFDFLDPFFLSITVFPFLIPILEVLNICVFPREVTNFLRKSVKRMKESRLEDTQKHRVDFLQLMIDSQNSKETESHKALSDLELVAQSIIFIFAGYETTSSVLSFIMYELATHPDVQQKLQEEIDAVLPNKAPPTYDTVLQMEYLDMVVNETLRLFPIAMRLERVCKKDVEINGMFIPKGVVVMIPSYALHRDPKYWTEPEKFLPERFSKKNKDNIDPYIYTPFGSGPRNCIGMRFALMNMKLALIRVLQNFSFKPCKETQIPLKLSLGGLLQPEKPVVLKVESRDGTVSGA
Bile acid receptor (Homo sapiens), sequence (Q96RI1 whole entry, looked up): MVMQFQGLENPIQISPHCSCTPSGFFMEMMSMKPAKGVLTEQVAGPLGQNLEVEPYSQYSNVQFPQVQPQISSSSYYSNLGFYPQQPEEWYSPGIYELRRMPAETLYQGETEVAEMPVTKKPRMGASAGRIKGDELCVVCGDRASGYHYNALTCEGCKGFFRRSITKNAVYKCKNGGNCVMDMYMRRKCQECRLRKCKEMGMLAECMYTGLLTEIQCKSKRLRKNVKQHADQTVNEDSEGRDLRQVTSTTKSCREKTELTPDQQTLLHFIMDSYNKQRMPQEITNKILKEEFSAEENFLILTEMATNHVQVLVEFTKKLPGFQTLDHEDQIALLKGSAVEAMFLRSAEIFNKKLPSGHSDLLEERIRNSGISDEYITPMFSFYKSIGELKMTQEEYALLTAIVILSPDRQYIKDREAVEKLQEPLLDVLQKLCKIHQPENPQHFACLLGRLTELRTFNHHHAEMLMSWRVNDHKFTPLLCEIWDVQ
Peroxisome proliferator-activated receptor delta (Homo sapiens), sequence (Q03181 whole entry, looked up): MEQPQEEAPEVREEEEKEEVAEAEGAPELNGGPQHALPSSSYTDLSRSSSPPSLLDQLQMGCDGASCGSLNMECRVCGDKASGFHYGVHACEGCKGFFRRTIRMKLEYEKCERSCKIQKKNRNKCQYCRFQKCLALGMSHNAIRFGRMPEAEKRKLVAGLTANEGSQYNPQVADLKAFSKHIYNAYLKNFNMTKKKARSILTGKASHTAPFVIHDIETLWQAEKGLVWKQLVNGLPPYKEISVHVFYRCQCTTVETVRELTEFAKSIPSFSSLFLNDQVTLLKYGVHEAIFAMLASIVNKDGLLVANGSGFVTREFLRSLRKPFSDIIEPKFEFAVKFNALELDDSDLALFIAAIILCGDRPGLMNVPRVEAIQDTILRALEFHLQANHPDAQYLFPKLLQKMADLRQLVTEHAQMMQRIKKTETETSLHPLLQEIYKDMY

Regarding `CO/N=C(/C(=O)N[C@@H]1C(=O)N2C(C(=O)O)=C(C[n+]3ccc(N)n3CCO)CS[C@H]12)c1csc(N)n1`, the Potency entry in [1], in assay [2], in assay [3], in [4] and in assay [5] was “inactive” in each case.
With `CC(=O)OCC1=C(C(=O)O)N2C(=O)C(NC(=O)CSc3ccncc3)[C@@H]2SC1` (stereo partly drawn), the Potency result in assay [6] and in [1] was “inactive” in each case. Also, the Potency in assay [7] is 14.1 µM (active).
For the molecule `O=C(O)c1ccc(CSc2n[nH]c(-c3ccco3)n2)cc1`, in assay [7], the Potency is 39.8 µM (active).
Consider `CO[C@H]1OC2O[C@@]3(C)CC[C@H]4[C@H](C)CC[C@@H]([C@H]1C)[C@@]24OO3` (stereo partly drawn), for which the Potency result in [1], in assay [2] and in assay [8] was “inactive” throughout. In addition, the Potency is 3.22 µM (active) in [3], 0.012 µM (active) in assay [4] and 0.006 µM (active) in assay [5].
In the case of `Cc1ccc(S(=O)(=O)NC(=O)NC(C)Cc2ccccc2)cc1` (stereo not drawn), the Potency entry in assay [1], in assay [2], in assay [3], in assay [4] and in assay [5] was “inactive” each time.
With `CO/N=C(/C(=O)NC1C(=O)N2C(C(=O)O)=C(COC(N)=O)CSC12)c1ccco1` (stereo not drawn), the Potency result in assay [9], in assay [6] and in assay [1] was “inactive” each time. Moreover, the Potency in assay [7] was 6.31 µM (active).
For the molecule `C=C1[C@@H]2CC[C@H](C2)C1(C)C`, the Potency entry in [1], in assay [2], in [3], in assay [8], in [4] and in [5] was “inactive” each time.
Take `C[C@@H]1C(SC2Cn3cnc[n+]3C2)=C(C(=O)[O-])N2C(=O)[C@H]([C@@H](C)O)[C@@H]12` (stereo partly drawn): the Potency result in assay [1], in assay [2], in assay [3], in assay [4] and in assay [5] was “inactive” in each case.
On to `CNC(=O)C(N)CSC(C)C1=C(C)c2cc3[n-]c(cc4nc(cc5[n-]c(cc1n2)c(C)c5CCC(=O)O)C(CCC(=O)O)=C4C)c(C)c3C(C)SCC(N)C(=O)NC.[Fe+2]` (stereo not drawn), for which the Potency result in [1], in assay [2], in assay [3], in assay [8], in assay [4] and in assay [5] was “inactive” in each case.
Consider `CC12C=CC(=O)C=C1[C@@H](F)CC1C2C(O)CC2(C)C1CC[C@]2(O)C(=O)CO` (stereo partly drawn), for which the Potency result in assay [1], in assay [2], in assay [3], in assay [4] and in assay [5] was “inactive” throughout.
On to `O=c1[nH]c(=O)n(C2C[C@H](O)[C@@H](CO)O2)cc1C(F)(F)F` (stereo partly drawn), for which the Potency entry in [1], in assay [2], in assay [4] and in assay [5] was “inactive” in each case. The Potency in assay [3] is 0.51 µM (active).
Regarding `CC1CCC(C(C)C)C(O)C1` (stereo not drawn), the Potency entry in [1], in [12], in assay [2], in [3], in [8] and in assay [4] was “inactive” each time. In assay [5], the Potency entry was “inactive”. Also, the activation in assay [10] is 13.2%. Also, the result in [11] and in assay [13] was inactive.
Regarding `O=c1ccn(C2OC(COP(=O)(O)OC3C(CO)OC(n4ccc(=O)[nH]c4=O)C3O)C(O)C2O)c(=O)[nH]1` (stereo not drawn), the Potency result in assay [1], in assay [2], in [3], in [8], in assay [4] and in assay [5] was “inactive” in each case.
As to `O=C(O)CNC(=O)CC1S/C(=N/N=C2/NC(=O)CS2)NC1=O` (stereo not drawn), in [7], the Potency is 89.1 µM (active).
Regarding `CCOC(=O)c1sc2nc3c(SCCC(=O)O)cc(C(=O)c4cc(OC)ccc4O)cn3c(=O)c2c1C`, the Potency in [7] is 2.82 µM (active).
Consider `CC(=O)NC[C@@H]1CN(c2ccc(N3CCOCC3)c(F)c2)C(=O)O1`, for which the Potency entry in assay [1], in [2], in assay [3], in [8], in assay [4] and in assay [5] was “inactive” each time.
`COc1ccc(-c2nc3c(c(SCC(=O)Nc4ccc(C(=O)O)cc4)n2)Cc2ccccc2O3)cc1`: the Potency in [7] is 1.62 µM (active).
Take `CC(O)C(N)C(=O)O` (stereo not drawn): the Potency entry in assay [1], in assay [2], in assay [3], in assay [8], in [4] and in [5] was “inactive” each time.
As for `CCCCCCCCCCCCCCCC(=O)OCC(COP(=O)(O)OCC[N+](C)(C)C)OC(=O)CCCCCCCCCCCCCCC` (stereo not drawn), the Potency entry in [1], in assay [2], in assay [3], in assay [8], in assay [4] and in [5] was “inactive” each time.
